Assay outcomes deposited in PubChem by National Center for Advancing Translational Sciences (NCATS).
Sampled rows, rich in hits. Any-hit rate of the full collection: about 2.6%.
LT uptake inh = blocks cellular internalization of anthrax lethal toxin; AID 912; hit rate 0.67% among 70,000; Cells, anthrax lethal toxin internalization, FRET ratio (460/530); Potency, µM (highest dose often 40 µM), for the others: at the highest dose activity change, negative = inhibition, usual class: inhibitors; also: % is scaled to controls: 0 for no effect and ±100 for the full control effect; nearly all actives have a fitted effect of over 50% in size
AmpC det inh = inhibitors of E. coli AmpC beta-lactamase with detergent; P00811; hit rate 0.09% among 71,000; purified AmpC, nitrocefin hydrolysis with detergent; Potency, µM (doses to about 28.7 µM), without a hit: top-dose activity change, negative = inhibition; active = well fitted curve in the direction sought with a large enough effect; inconclusive = small, poorly fitted or top-dose-only effect; also: % is scaled to controls: 0 for no effect and ±100 for the full control effect
Target sequence (P00811 whole entry, looked up): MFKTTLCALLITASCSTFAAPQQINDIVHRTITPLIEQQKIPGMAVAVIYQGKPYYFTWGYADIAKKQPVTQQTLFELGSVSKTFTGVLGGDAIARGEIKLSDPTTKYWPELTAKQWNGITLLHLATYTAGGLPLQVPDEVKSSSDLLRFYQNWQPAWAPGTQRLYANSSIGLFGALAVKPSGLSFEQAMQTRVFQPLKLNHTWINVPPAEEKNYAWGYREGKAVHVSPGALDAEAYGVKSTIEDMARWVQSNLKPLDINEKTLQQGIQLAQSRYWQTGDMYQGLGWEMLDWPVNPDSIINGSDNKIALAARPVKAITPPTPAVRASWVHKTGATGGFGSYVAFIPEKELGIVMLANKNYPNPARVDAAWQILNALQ
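E. coli AmpC (5.3 nM) in 20 mM phosphate pH 7.0 with 0.01% Triton X-100, preincubated 15 min RT with compound; nitrocefin (2 uL of 800 uM stock) hydrolysis followed by 480 nm absorbance every 20 s over 4 min.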
AmpC inh no det = inhibitors of E. coli AmpC beta-lactamase without detergent | AmpC nitrocefin hydrolysis, absorbance 480 nm, no detergent | Potency, µM (series often up to 28.7 µM), for inactives: at the top dose activity change, negative = inhibition | hit rate 1.8% among 71,000 | AID 585; also: % of control where 0% means no effect
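AmpC, 20 mM phosphate pH 7.0; 15 min cpd preinc, RT; start with nitrocefin (800 uM stock); A480 kinetic read, 20 s intervals, 4 min. No-enzyme wells = negative control.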
Prx2 Sm inh = blocks S. mansoni peroxiredoxin 2 enzymatic activity; S. mansoni Prx2 activity coupled to TGR/GSH (TGR is thioredoxin glutathione reductase), NADPH fluorescence loss, qHTS; Potency, µM; hit rate 0.07% among 65,000
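Enzyme mix: 100 uM NADPH, 25 nM TGR, 700 uM GSH, 50 nM Prx2 in 100 mM phosphate pH 7.4, 10 mM EDTA, 0.01% Tween-20. 15 min RT with compound; NADPH/GSH added, H2O2 starts reaction; NADPH fluorescence read 8 min.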
The depositor's hits bear a star; ? = inconclusive; / = not tested or not shown; [ ] = remark or other dose. Unless noted, calls follow the shape of the full dose curve. Potency is read from the fitted curve at half-maximal effect.

SMILES	LT uptake inh	AmpC det inh	AmpC inh no det	Prx2 Sm inh
O=C(O)/C=C(/C(=O)O)[C@]12CCN3CC4=CCO[C@@H]5CC(=O)N[C@@H]1[C@H]5[C@H]4C[C@H]32	-8%[8 µM]	-3%[5.75 µM]	1%[5.75 µM]	>57
O=C1C2CC=CCC2C(=O)N1SC(Cl)(Cl)Cl (configuration not stated)	3.2µM*	-4%	?	/
CN1CCN(c2ccc([N+](=O)[O-])c3[nH]o[n+](=O)c23)CC1	?	-7%[5.75 µM]	6%[5.75 µM]	>57
CC(=O)[O-].CC(=O)[O-].O.O.[Cd+2]	24%	14%	-8%	/
O=C(NCc1ccc2c(c1)OCO2)c1cc2c(s1)CSC2	-3%	5%	13µM*[single pt active]	>57
CC(C)(C)c1ccc(S(=O)(=O)/C=C\C#N)cc1	?	-6%	1%	>57
COc1cccc(-c2ccc3ncnc(NCc4cccs4)c3c2)c1	13µM*	10µM*	6.3µM*	>57
Cc1sc2ncnc(Sc3nnnn3-c3ccccc3)c2c1C	-2%	-2%	7%	>57
COc1ccc(S(=O)(=O)n2nc(-c3cc(OC)c(OC)c(OC)c3)cc2N)cc1OC	16%	6%	130%	>57
C[C@]12Cc3cn4c(nc3C=C1CC[C@H]1[C@@H]2CC[C@@]2(C)[C@H]1CC[C@@]2(O)C#N)nc1ccccc14	?	1%	20%	>57
c1ccoc1	?	8%	-1%	/
Cc1cccc(-n2c(Cc3cc(=O)[nH]c(=O)[nH]3)nnc2SCC(=O)NCC2CCCO2)c1 (configuration not stated)	2%	14%	4µM*[single pt active]	>57
O=C(NCCN1C(=O)C2C3C=CC(C3)C2C1=O)Nc1ccc(Br)cc1 (configuration not stated)	-13%	14%	4µM*[single pt active]	>57
CCN(CC)c1ccc(C(=O)Nc2cccc(F)c2)cc1	10µM*	3%	-21%	>57
CC[n+]1cc(-c2ccccc2)nc(N2CCOCC2)n1	19%	-10%	16µM*[single pt active]	>57
O=C(CSc1nc(-c2ccccc2)cs1)Nc1nccs1	2%	-3%	10µM*	>57
OC[C@H]1CCCN2CCCC[C@@H]12	-3%	0%	3%	>57
COc1ccccc1S(=O)Cc1ccc(C(=O)NCCc2ccc(Cl)cc2)o1 (configuration not stated)	2.5µM*	11%	73%	>57
O=C1CCc2cc(S(=O)(=O)NC(Cc3ccccc3)C(=O)NC3CCCCC3)ccc2N1 (configuration not stated)	16%	11%	4µM*[single pt active]	>57
CC(=O)Nc1nc(-c2cccs2)cs1	4%	-5%	-4%	>57
COc1ccccc1CNc1nc(-c2ccc(N(C)C)cc2)nc2ccccc12	?	5%	-5%	>57
COC(=O)c1c(C)ccc2c(O)c3c(cc12)C(=O)c1c2c(cc(O)c1C3=O)[C@@]1(C)O[C@@](C)(O2)[C@@H](O)[C@H](N(C)C)[C@H]1O	10%[8 µM]	5%[5.75 µM]	-1%[5.75 µM]	>57
O=C1/C(=C/Nc2ccc3c(c2)OCO3)CCc2ccccc21	7.9µM*	4%	-17%	/
O=S(=O)(O)c1cc(O)c2c(O)c(N=Nc3cccc4ccccc34)c(S(=O)(=O)O)cc2c1	?	-4%[5.75 µM]	-5%[5.75 µM]	>57
CCOCC(=O)Nc1ccc2c(c1)OCCO2	-5%	-3%	10%	>57
SMILES	LT uptake inh	AmpC det inh	AmpC inh no det	Prx2 Sm inh
Clc1cc(Cl)c(-c2cc(Cl)c(Cl)cc2Cl)cc1Cl	3.2µM*	9%	-5%	/
CCn1c2ccccc2c2cc(NC(=O)c3ccco3)ccc21	13µM*	8%	-5%	/
Cc1cc(NC(=O)c2cc(-c3ccccn3)nc3ccccc23)no1	?	-5%	18%	>57
CCC(Cl)CC(Cl)C(Cl)C(Cl)C(Cl)C(C)Cl (configuration not stated)	2.5µM*	13%	-18%	/
C/C=C/C=C/C=O	10%	5%	-5%	/
O=C(Nc1ccccc1)Nc1ccc(S(=O)(=O)N2CCCCC2)cc1	?	-2%	-23%	>57
CC1=CC(=O)NP(=O)(Oc2ccc3ccccc3c2)N1 (configuration not stated)	?	5%	-13%	0.57*
COc1ccc2c(c1)-c1nc(NC(=O)c3ccco3)sc1CC2	-23%	-4%	44%	>57
CN(C)CCNc1oc(-c2ccccc2F)nc1C#N	-8%	13%	4µM*[single pt active]	>57
O=C(NCCc1ccccc1)c1ccc(-n2cnnn2)cc1	9%	17%	4%	>57
CCOC(=O)C1CCCN(c2c(NCCCN3CCCC(C)C3)c(=O)c2=O)C1 (configuration not stated)	-21%	14%	4µM*[single pt active]	>57
CN(C(=O)c1ccc2c(=O)n3c(nc2c1)CCCCC3)c1ccccc1	13%	0%	40%	>57
O=C(c1ccc(NC2=NC3CS(=O)(=O)CC3S2)cc1)N1CCN(C(=O)c2ccco2)CC1 (configuration not stated)	-5%	12%	4µM*[single pt active]	>57
Cc1c(C(=O)Nc2ccc3c(c2)OCCO3)sc2nc(-c3ccccc3)cn12	10µM*	-8%	55%	>57
Cn1c(=O)c2cc(S(=O)(=O)NC(C(=O)Nc3cccnc3)c3ccccc3)ccc2n(C)c1=O (configuration not stated)	-8%	11%	4µM*[single pt active]	>57
CCNS(=O)(=O)c1ccc(C)cc1	1%	7%	-5%	/
S=C=Nc1cccc2ccccc12	/	10%	-10%	/
O=C(COC(=O)c1ccccc1Nc1ccccc1)NCc1ccco1	13%	11%	-16%	>57
Cn1cc(C(=O)c2ccccc2)c2ccccc21	-23%	10%	4µM*[single pt active]	>57
